Most compounds without a hit are left out; they make up all but 21% or so of the library.
Pf growth 96h: Primary qHTS for delayed death inhibitors of the malarial parasite plastid, 96 hour incubation | P. falciparum luciferase reporter growth, 96 h | Potency, µM (top dose mostly 28.7 µM), for the others: at the top dose activity change, negative = inhibition, most hits filed as inhibitors | hit rate 6.9% among 320,000; further: potency means the concentration at half of the fitted maximal effect; on the % scale 0 is the no-effect control and ±100 the full control effect
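96 h incubation, 37 C, 5% CO2, of luciferase-reporter P. falciparum-infected RBCs (2% hematocrit, 0.05% parasitemia final) with test compounds; endpoint luminescence.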
Shiga inhibitor: A qHTS for Small Molecule Inhibitors of Shiga Toxin. Vero cells, Shiga toxin protein synthesis inhibition reporter. hit rate 9.2% among 290,000. inhibition, % at 38.7 µM; in the data active means inhibition mostly above about 28%, no sharp cut-off; inactive means mostly below about 43%; further: 0% is about no effect
Cycloheximide cs: Cycloheximide Counterscreen for Small Molecule Inhibitors of Shiga Toxin; cell reporter, cycloheximide protein synthesis inhibition counterscreen; max response, %; hit rate 12% among 300,000; in the data active means max response mostly above about 13%, no sharp cut-off; inactive means mostly below about 14%; further: read at 38.3 µM for the half of the compounds with a filed dose; 0% is about no effect
Pf growth 48h: Primary qHTS for delayed death inhibitors of the malarial parasite plastid, 48 hour incubation. P. falciparum luciferase growth in erythrocytes, 48 h. Potency, µM (doses to about 28.7 µM), for the others: at the highest dose activity change, negative = inhibition, usual class: inhibitors. hit rate 5.9% among 310,000. AID 504832, 2011; further: potency means the concentration at half of the fitted maximal effect; on the % scale 0 is the no-effect control and ±100 the full control effect
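First compound was added to culture medium, then infected red cells at 0.1% parasitemia and 2% hematocrit (final). After incubation at 37 C under 5% CO2, luciferase detection reagent was dispensed and light output recorded.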
NS1 inh: qHTS Assay for Inhibitors of Influenza NS1 Protein Function. Potency, µM (highest dose often 46.1 µM), for inactives: top-dose activity, positive = more growth. hit rate 0.4% among 270,000. AID 2326, 2010; calls by dose curve; further: potency means the concentration at half of the fitted maximal effect; actives are rising curves; nearly all actives have a fitted effect of over 50% in size
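Read-out: OD600 growth recovery of NS1-expressing budding yeast. Cells grown overnight at 30C in -URA glucose medium, washed, resuspended and diluted 1:100 in 2% galactose assay medium, pH 6.0. Same strain lacking NS1 served as positive control.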
The depositor's hits bear a star; i = inactive; u = inconclusive; x = no result shown; [ ] = dose if it differs, or a comment. Unless noted, the call rests on the fitted dose curve; in most records, active means well fitted inhibition curve with a large enough effect; inconclusive means small, poorly fitted or top-dose-only effect, or another doubt; inactive means no such curve, though single readings can be large or run the other way.

SMILES | Pf growth 96h | Shiga inhibitor | Cycloheximide cs | Pf growth 48h | NS1 inh
O=C(Oc1ccc(/C=N/O)cc1)c1ccccc1 | -19% | 58 | 23* | x | -96%
COC(=O)c1sc2ccccc2c1N | u | 60* | 32* | 94% | -49%
COc1ccc(/C=C/c2ccc3c(Br)ccc(O)c3n2)cc1 | 6% | 94* | 39* | 17%[0.00184 µM] | 1%
O=C(Nc1cccc(C(F)(F)F)c1)C1CCCN1S(=O)(=O)c1cccc2cccnc12 (stereo not given) | 10µM* | -8 | -1 | u | u
O=C(c1cccc(Cl)c1)N1CCN(Cc2ccccc2F)CC1 | x | 14 | -1 | 9% | -35%
Cc1cc(C)n(-c2ccc(C(=O)C(C#N)c3nc4ccccc4n3C)cc2)n1 (stereo not given) | 9.3µM* | 10 | -3 | 18% | 0%
Cc1ccc(NC(=O)Cn2ccc(=O)[nH]c2=O)cc1 | 46% | 41 | 30* | 22% | -16%
Cc1cccc(NC(=O)c2n[nH]c([N+](=O)[O-])c2Br)c1C | u | 67* | 22* | 78% | x
CC(C)(C)CN1CCN(Cc2cc3ccccc3[nH]2)CC1CCO (stereo not given) | 5.2µM* | -2 | -3 | 12% | 9%
COc1ccc(C(=O)NC2CCCc3c2cnn3-c2ccc(C)c(C)c2)c(OC)c1OC (stereo not given) | u | 8 | -1 | -5% | -115%
CCCCCC(=O)Nc1nc(C)c(-c2csc(Nc3cc(Cl)ccc3C)n2)s1 | u | -7 | -3 | u | 28%
Cc1oc2ccc(OCc3ccccc3Cl)cc2c1C(=O)O | u | -3 | -1 | 24% | 0%
O=C(Nc1ccccc1C(F)(F)F)c1cc2ccccc2o1 | u | x | 32* | 212% | 11%
COc1ccc(NC(=O)C2CCCN2S(=O)(=O)c2ccc(C)cc2)cc1 (stereo not given) | u | -15 | -4 | x | -11%
c1ccc(Cn2c(CNc3nc4ccccc4n3CCN3CCOCC3)nc3ccccc32)cc1 | 9%[5.75 µM] | -7 | -3 | 12µM* | -20%
Cc1cc(C)n(-c2ccc(C(=O)OC(C)C)cc2)n1 | 0% | 15 | 20* | 83% | -32%
O=C(Nc1ccc2c(c1)Cc1ccccc1-2)c1ccc(Br)o1 | u | 35* | 34* | 3% | 11%
COc1cccc(NC(=S)N(Cc2ccc(Cl)cc2)Cc2ccc(C(=O)O)cc2)c1 | -21% | -10 | -11 | 15% | x
CCN(CC)CCNc1ccc2nnc(CCNS(=O)(=O)c3ccc(C)cc3)n2n1 | u | -18 | 2 | -3% | x
Cc1cccc([C@H]2[C@@H]3C=CC(C)C[C@@H]3C(=O)N2Cc2ccccc2)c1 (stereo not given in full) | x | i | 1 | x | x
COc1ccc(-c2c(C)nc3c(-c4ccccn4)cnn3c2N)cc1 | 29% | 96* | 59* | 10% | -6%
NC(=O)c1cc(-c2ccccc2)nc(N2CCCCCC2)n1 | 13µM* | -10 | 4 | 0% | -47%
COc1ccc(C(=O)NC2CCN(CC(=O)NCc3ccccc3F)CC2)cc1 | -11% | -5 | -2 | -17% | 8%
C/C(=N/NC(=O)c1ccccc1)c1ccc(NC(=O)C(F)(F)F)cc1 | 31% | 135* | 43* | 58% | 5%
CCOC(=O)Cn1c(=O)oc2cc(S(=O)(=O)NCCc3ccc(OCC)c(OCC)c3)ccc21 | 34% | -20 | 2 | 1% | 12%
SMILES | Pf growth 96h | Shiga inhibitor | Cycloheximide cs | Pf growth 48h | NS1 inh
O=C(COc1cccc([N+](=O)[O-])c1)N/N=C/c1ccco1 | 26% | -2 | -3 | 11% | -2%
Cc1cc(NC(=O)c2noc3c2CCCCC3)no1 | 49% | 130* | 29* | 86% | -6%
Cc1ccc(NC(=O)CSCC(=O)N2c3ccccc3CCc3ccccc32)cc1 | u | -15 | -1 | u | -7%
Cc1ccc(C(=O)NCC(=O)OCn2nnc3ccccc3c2=O)cc1 | u | x | x | 6% | x
O=S(=O)(c1ccc(OCC(O)CN2CCC(Cc3ccccc3)CC2)cc1)N1CCOCC1 (stereo not given) | u | -7 | -3 | 12µM* | -10%
CC(C)c1ccc(C(=O)N(c2ccccn2)C(C)c2ccco2)cc1 (stereo not given) | u | 90* | 30* | u | -50%
CC1CN(C(=O)c2cccc(C(=O)N3CC(C)OC(C)C3)c2)CC(C)O1 (stereo not given) | 15µM* | -13 | -3 | 13% | -3%
Cc1ccc(Oc2ccc(-c3nnc(-c4ccccc4)o3)cc2[N+](=O)[O-])cc1C | 21% | -2 | -1 | 15% | 14%
CNC(=S)NNC(=O)Cc1ccc(OC)c(OC)c1 | u | -28 | -8 | 20% | 1%
